D1 agonist: human D1 receptor agonism | P21728 | HEK293 T-REx D1 cells, calcium flux, agonist mode | activation, % at 2 µM | 1% of 360,000 active | AID 504660; note: 0% is about no effect
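Agonism was scored from calcium flux recorded over 180 s (1 read/s) after pintool compound addition, following a 10-cycle baseline. Cells were inducible force-coupled HEK293 TREx D1, plated overnight at 30 C and loaded with no-wash calcium dye.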
TRHR enhancer: allosterically enhances the human TRH receptor; P34981; TRHR cells, fluo-8 calcium fluorescence, EC20 TRH enhancement; enhancement, % at 2 µM; 0.66% of 360,000 active; AID 493056; in the data active = enhancement above about 30%; note: 0% is about no effect
Target sequence (P34981 whole entry, looked up): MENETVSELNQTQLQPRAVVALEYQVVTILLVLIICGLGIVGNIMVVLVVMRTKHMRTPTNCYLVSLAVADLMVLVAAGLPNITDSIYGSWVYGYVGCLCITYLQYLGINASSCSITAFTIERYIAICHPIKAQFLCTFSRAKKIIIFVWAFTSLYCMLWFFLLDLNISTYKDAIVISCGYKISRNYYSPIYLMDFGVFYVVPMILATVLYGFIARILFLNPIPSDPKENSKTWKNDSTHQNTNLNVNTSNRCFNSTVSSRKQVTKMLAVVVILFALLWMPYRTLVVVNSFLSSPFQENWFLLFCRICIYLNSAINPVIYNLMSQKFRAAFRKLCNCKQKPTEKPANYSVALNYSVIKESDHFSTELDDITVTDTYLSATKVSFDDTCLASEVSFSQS
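TRHR-expressing cells loaded with fluo-8 calcium dye were read kinetically (ex 480/em 530) during compound addition, then stimulated with an EC20 of TRH (10 nM final). Enhancement of the Gq-mediated intracellular calcium response was scored.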
TRHR ag: TRH receptor (human) agonism. P34981. TRHR cells, calcium flux fluo-8, FDSS agonist mode. activation, % at 2 µM. 0.18% of 360,000 active. AID 493084; note: 0% is about no effect
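In this calcium-flux screen, cells bearing human TRHR are dye-loaded with fluo-8, baselined for 10 cycles, then exposed to library compounds; positive kinetic calcium responses during the agonist phase mark hits, with TRH as control.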
LDHA inh: blocks human lactate dehydrogenase A. activity change, % (values are at about 110 or 230 µM). AID 1347041. 0.15% of 480,000 active. purified LDHA, NADH/diaphorase-resazurin fluorescence; hits give low values; in the data active = activity change below about -30%;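 note: plate controls were DMSO wells for no effect and wells without enzyme for full effect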
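Resorufin fluorescence (ex540/em590), read at 0 and 20 min after diaphorase/resazurin addition, reports the NADH left after a 5 min room-temperature reaction of 2 nM human LDH5 with 0.06 mM NADH and 0.2 mM pyruvate.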
D1 PAM: potentiators of human D1 dopamine receptor; P21728; HEK293 TREx D1 cells, calcium flux, dopamine EC20 potentiation; potentiation, % at 10 µM; 0.036% of 360,000 active; AID 504651; in the data active = potentiation above about 30%; note: 0% is about no effect
D1 antagonist: antagonists of human D1 dopamine receptor | activity change, negative = inhibition, % at 10 µM | 3.2% of 360,000 active | P21728 | HEK293 TREx D1 cells, calcium flux, dopamine EC80; hits give low values | AID 504652; in the data active = activity change below about -30%; note: % is set by controls: 0 for no effect and ±100 for the full control effect
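Antagonism measured as reduced calcium response to an EC80 dopamine addition following 180 s compound pre-read; cells were inducible HEK293 Trex D1 plated overnight at 30 C, read kinetically at 1 cycle/sec.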
An asterisk follows results filed as active; . = no result given; ! = not active in a repeat. The list is not random: actives were taken first. Their share in the collection is about 3.6%. Cut-off read from the data, not from the text of the source, unless noted: active = activation above about 30%; inactive = the rest.

SMILES | D1 agonist | TRHR enhancer | TRHR ag | LDHA inh | D1 PAM | D1 antagonist
CCNC(=O)NC(=O)C(C)Sc1cc(C)c2ccccc2n1 (stereo unspecified) | . | . | . | -6.4 | . | .
Cc1ccc2c(c1)C1CN(C)CCC1N2C(=O)COc1ccc(N(C)S(=O)(=O)c2cccs2)cc1 (stereo unspecified) | 13.3 | 3.2 | 1.1 | -0.6 | -13.9 | -35.8*
COc1ccc2cc(C(=O)N/N=C/c3sc4ccccc4c3O)ccc2c1 | 108.3* | -1.3 | 32.6* | -0.2 | -7.6 | -3.1
O=C(C1CCN(S(=O)(=O)c2cnc[nH]2)CC1)N1CCn2c1nc1ccccc12 | 6.3 | -2.7 | 0.0 | -7.6 | -4.2 | -16.4
CCOc1ccc(C2CC(c3ccccc3C)n3ncnc3N2)cc1 (stereo unspecified) | 14.2 | -3.6 | -1.0 | -3.6 | . | -40.2*
O=C(Nc1nnc(C2CC2)s1)c1nn(Cc2ccccc2)c(=O)c2ccccc12 | . | . | . | -0.7 | . | .
NNC(=O)c1sccc1OCc1ccc(Cl)cc1Cl | 10.4 | -1.6 | -0.1 | -3.3 | -5.5 | -31.9*
Cc1ccc(S(=O)(=O)N(CC(=O)Nc2cccc(N(C)S(C)(=O)=O)c2)c2ccc(Cl)c(Cl)c2)cc1 | 3.5 | 2.5 | 1.6 | -5.2 | -12.1 | -32.3*
O=C(CN1C(=O)/C(=C\c2cccc(Cl)c2)Sc2ccccc21)NCCCN1CCOCC1 | 53.2* | 1.4 | -0.8 | 0.4 | -17.1 | -83.6*
CC1C/C(=N/O)C(C)CN1 (stereo unspecified) | 2.3 | 34.0* | 1.2 | -8.4 | 3.4 | 10.9
O=C(NCC(O)c1ccc(F)c(F)c1)Nc1cccc(Cl)c1Cl (stereo unspecified) | . | . | . | 8.3 | . | .
O=C(Nc1cccc([N+](=O)[O-])c1)c1ccc([N+](=O)[O-])o1 | . | . | . | 2.6 | . | .
C=CCn1c(SCC)nc(O)cc1=O | 20.3 | 1.8 | 2.2 | -1.0 | 5.7 | 8.3
COc1cc(/C=N\NC(=O)c2ccc(-c3ccccc3)cc2)cc(OC)c1O | -0.1 | -2.7 | -0.5 | -1.4 | -2.6 | -31.5*
CCCCN(CC)c1nc(-c2ccc([N+](=O)[O-])cc2)nc2ccccc12 | . | . | . | -4.7 | . | .
COc1ccc(CCNC(=O)Cc2c(C)c3c(OC)cc(C)cc3oc2=O)cc1 | . | . | . | 5.8 | . | .
COc1ccccc1CC(C(=O)Nc1ccccc1C)c1nn[nH]n1 (stereo unspecified) | . | . | . | 0.9 | . | .
COc1ccc(/C=N/NC(N)=S)cc1 | 1.5 | 0.0 | 0.6 | -1.0 | -1.8 | -0.3
CCCn1nc(C(=O)Nc2ccc(S(=O)(=O)C(F)F)cc2)c2ccccc2c1=O | . | . | . | 6.6 | . | .
CC(=O)c1ccc(N2CCN(C(=S)Nc3ccc(Oc4ccccc4)cc3)CC2)cc1 | 5.9 | 1.5 | -0.2 | -13.8 | -2.6 | -32.9*
Cc1ccc(NC(=O)CSc2n[nH]c(-c3cccnc3)n2)c(Br)c1 | 6.8 | 4.4 | -1.4 | -4.8 | . | -32.5*
O=C(Nc1nnc(S(=O)(=O)N2CCCCCC2)s1)c1ccc(Cl)cc1 | 7.6 | 36.7*! | 0.7 | -4.4 | 7.6 | 4.3
Cc1cc(-c2csc3nc[nH]c(=S)c23)cc(C)c1C | 17.1 | -6.7 | -1.9 | -5.2 | -5.0 | -48.7*
COc1cccc(NC(=O)c2oc3ccccc3c2NC(=O)c2ccc(OC(C)C)cc2)c1 | 50.0* | -4.8 | 0.8 | -6.8 | -1.0 | -16.2
CCNC(=O)c1cccc(NC(=O)c2cnc3ccccc3n2)c1 | . | . | . | -11.8 | . | .
SMILES | D1 agonist | TRHR enhancer | TRHR ag | LDHA inh | D1 PAM | D1 antagonist
CC(NC(=O)c1cc2cc(Br)ccc2oc1=N)c1ccccc1 (stereo unspecified) | 1.5 | -5.7 | -0.4 | -6.2 | 4.6 | -52.8*
COc1ccc(C)cc1N(C)C(=O)c1sc2nc3n(c(=O)c2c1C)CCCCC3 | 43.4* | 12.0 | 24.0 | -2.0 | -3.6 | -12.2
O=C1N=C(N2CCOCC2)S/C1=C/c1ccc(-c2ccc(F)cc2)o1 | 0.8 | -2.5 | -2.1 | 8.8 | -2.9 | 6.6
O=C(Cn1ncc2ccccc2c1=O)NCCCC1CCCC1 | . | . | . | -4.2 | . | .
Cc1cc(C=C2C(=O)c3ccccc3C2=O)c(C)n1-c1ccccc1 | 33.2* | -8.8 | 6.0 | -2.9 | -2.6 | -0.6
Cc1ccc(N(CC(=O)NC2CCCC2)C(=O)c2ccc(C)s2)cc1 | 1.2 | 4.3 | -0.7 | -4.0 | -3.0 | 7.5
Cc1cccc(CS(=O)(=O)c2ncc(Cl)c(C(=O)NCc3ccccc3)n2)c1 | 2.1 | -13.9 | -1.2 | -5.7 | -6.5 | -32.5*
Cc1ccc(-n2ncc(C(=O)NCCN3CCN(C)CC3)c2C2CCN(C(=O)OC(C)(C)C)CC2)cc1 | 1.7 | 8.5 | 3.6 | -4.5 | 8.0 | -1.1
CCOCCCNC(=O)C1CCN(Cc2ccc(OCc3ccccc3)c(OC)c2)CC1 | 5.0 | 12.0 | 0.1 | -15.6 | 1.5 | 4.4
O=C(c1n[nH]c2ccccc12)N1CCOCC1 | -0.7 | -24.3 | 0.2 | -1.7 | -8.3 | .
CCCNC(=O)CNC(=O)c1nn(C)c(=O)c2ccccc12 | . | . | . | 1.3 | . | .
Cc1ccn2c(-c3csc(NCc4ccccc4)n3)c(C)nc2c1 | 8.2 | -5.5 | -0.2 | 10.9 | -17.4 | -33.3*
Cc1cccc(NC(=O)CC2(C(=O)O)CCCC2)c1C | . | . | . | -0.7 | . | .
O=c1[nH][nH]cc1C=Nc1ccc(Oc2ccccc2)cc1 | -0.2 | -5.4 | -0.1 | -1.7 | -6.5 | -18.5
Cc1ccc(CNC(=O)c2cccc(-n3cnnn3)c2)cc1 | -0.4 | 30.0* | 0.0 | -2.0 | -1.2 | 14.8
Cc1nc2ccc(S(=O)(=O)N(C)CC(=O)Nc3ccc(Br)c(C)c3)cc2s1 | 8.7 | 3.1 | -1.4 | -13.1 | 1.1 | -40.3*
COc1ccc(-c2nn(CCC#N)cc2C(=O)Nc2cccc(C(=O)O)c2)cc1[N+](=O)[O-] | 3.5 | 8.9 | 0.3 | -2.7 | -1.3 | -6.4
CCCC(=O)N1CC(=O)Nc2ccc(C)cc2C1c1ccc(F)cc1 (stereo unspecified) | -1.0 | 4.2 | -1.2 | -2.0 | -6.5 | -87.9*
CC(SCc1cc(=O)n2c([nH]c3ccccc32)c1C#N)C(=O)O (stereo unspecified) | 3.3 | 1.6 | 1.7 | -4.1 | -3.9 | -32.0*
Cc1ccc(OCC(O)Cn2nc(C)c3ccccc3c2=O)cc1 (stereo unspecified) | . | . | . | 1.8 | . | .
CC(Cc1ccccc1)NNC(=O)C(O)(Cc1ccccc1)Cc1ccccc1 (stereo unspecified) | . | . | . | -2.8 | . | .
COc1ccc(C=O)cc1Cn1cnc2c(cnn2C)c1=O | 1.2 | 3.8 | 1.1 | -5.3 | 1.2 | -36.4*
COc1cc(C)c(C)cc1S(=O)(=O)Nc1cccc(-c2ccc(N3CCOCC3)nn2)c1 | -1.5 | -23.1 | 0.0 | 5.9 | -3.4 | -69.1*
